Our source for the inhibition values is PubChem BioAssay AID1362 (SRMLSC, 2008).

Hit rate of the full screen: of about 190,000 compounds, about 4,000 (2.1%) were called active. Rule as the data show it: active = inhibition above about 58%; inactive = the rest, inconclusive results apart; tested in S. cerevisiae. This excerpt belongs to a sample that is enriched for actives.

The nature of the test: growth inhibition of WT strain, primary screen, mitochondrial fusion inhibitor project, WT and mutant strains, chemical genetic (AID 1362). To be noted: mitochondrial fusion phenotypic screen, at 10 µM.
Setting [1] is: WT strain, growth inhibition, stronger effect = higher value.

For `COc1ccc(N2CCN(Cc3ccc(Br)s3)CC2)cc1`, the inhibition is, setting by setting: under setting [1], 20.2% (inactive); (mutant strain inhibition) 14.9%.
The like results for `Cc1cc(O)c(NC(=O)c2ccc(C)c([N+](=O)[O-])c2)cc1C` were, in that order, -6.28% (inactive) and -4.47%.
Take `C=CCn1c(CCc2ccc(OC(C)C)cc2)n[nH]c1=S`: the inhibition is -7.58% (inactive) under setting [1] and -5.68% (mutant strain inhibition).
The like results for `NC1=NC2(CCCCC2)N(c2ccc(F)cc2F)C(N)=N1` were, in that order, -0.71% (inactive) and -2.91%.
With `COc1ccc(C)cc1NC(=O)c1ccc(-c2ccc(C(C)=O)cc2)o1`, the inhibition is, setting by setting: under setting [1], 15.7% (inactive); (mutant strain inhibition) 5.74%.
`O=C(NCCCNc1ccc([N+](=O)[O-])cc1Cl)c1ccccc1F`: the inhibition was -8.75% (inactive) under setting [1] and -6.43% (mutant strain inhibition).
As to `O=C(N/N=C/c1c(Cl)[nH]c2ccccc12)c1sc2ccccc2c1Cl`, the inhibition by setting is: under setting [1], 61.8% (active); (mutant strain inhibition) 41.3%.
Turning to `O=S(=O)(Cc1ccccc1)c1nc2ccccc2n1Cc1ccccn1`, the inhibition runs as follows: under setting [1], 23.5% (inactive); (mutant strain inhibition) 10.5%.
For the molecule `Cc1cc(C)n(-c2nnc(N3CCN(c4ccccc4)CC3)nn2)n1`, the inhibition reads like this: under setting [1], 12.1% (inactive); (mutant strain inhibition) 10.8%.
For `CC1CCN(c2ccc([N+](=O)[O-])cc2C(N)=O)CC1`, the inhibition by setting is: under setting [1], 3.04% (inactive); (mutant strain inhibition) -16.1%.
Regarding `O=[N+]([O-])c1ccccc1N/N=C1\CCc2ccccc21`, the inhibition under setting [1] is -0.84% (inactive) and the inhibition (mutant strain inhibition) is 3.81%.
On the same counts, the results for `Clc1ccc(-c2csc(-c3ccncc3)n2)cc1` are 25.2% (inactive) and 28.4%.
On the same counts, the results for `CCNC(=S)NNC(=O)c1ccc2ncccc2c1` are -18.5% (inactive) and -0.98%.
For `Cn1c(=O)c2c(nc(SCC(=O)Nc3ccccc3N3CCCCC3)n2C)n(C)c1=O`, the inhibition is 12.6% (inactive) under setting [1] and -10.4% (mutant strain inhibition).
The like results for `CC(C)(C)c1ccc(OC2=CS(=O)(=O)c3ccccc32)cc1` were, in that order, 59% (active) and 35.3%.
`CSc1cc(C)[nH]c(=O)n1`: the inhibition was -8.71% (inactive) under setting [1] and -7.11% (mutant strain inhibition).
As to `CCOc1cc(N2CCOCC2)c(OCC)cc1NC(=O)C1=NN(c2cccc(C)c2)C(=O)CC1`, the inhibition is -2.98% (inactive) under setting [1] and 16.4% (mutant strain inhibition).
On the same counts, the results for `CC(=O)OC(COc1ccc(F)cc1)Cn1cnc2ccccc21` (configuration not stated) are -0.37% (inactive) and 4.78%.
In the case of `CC(=O)Nc1nc2ccccc2n1Cc1ccc(C)cc1`, the inhibition under setting [1] is 15.3% (inactive) and the inhibition (mutant strain inhibition) is 15.5%.
`[O-][n+]1c2c(nn1-c1ccc(Cl)c(Cl)c1)-c1nonc1CC2`: the inhibition runs as follows: under setting [1], 38% (inactive); (mutant strain inhibition) 6.81%.
For the molecule `CCS(=O)(=O)Nc1cccc(-c2cc(-c3ccccc3)c3cc(C)ccc3n2)c1`, the inhibition was 69.3% (active) under setting [1] and -17.6% (mutant strain inhibition).
On the same counts, the results for `Cc1ccnc(NC(=O)CCC(=O)N(CC(=O)NCc2ccccc2)Cc2ccco2)c1` are -6.89% (inactive) and 16.9%.
As to `Cc1c(Cl)cccc1NC(=S)N(Cc1ccccc1)Cc1cccnc1`, the inhibition is, setting by setting: under setting [1], 32.8% (inactive); (mutant strain inhibition) 35.6%.
On to `COc1ccccc1C(=O)N1CC2(C)CC1CC(C)(C)C2` (configuration not stated), for which the inhibition is 18.6% (inactive) under setting [1] and 10.1% (mutant strain inhibition).
`Cc1nn(-c2ccccc2)c2sc(C(=O)N(Cc3ccco3)C(C)C(=O)NC(C)(C)C)cc12` (configuration not stated): the inhibition under setting [1] is 68.7% (active) and the inhibition (mutant strain inhibition) amounted to 1.44%.
For the molecule `O=C(COc1ccccc1[N+](=O)[O-])NC1CC1`, the inhibition runs as follows: under setting [1], -0.95% (inactive); (mutant strain inhibition) 8.16%.
The like results for `CCC1(C)Cc2c(sc3nnn(CC(=O)Nc4ccc(Cl)cc4)c(=O)c23)CO1` (configuration not stated) were, in that order, 6.37% (inactive) and 8.2%.
For `O=C(CCN1c2ccccc2Sc2ccccc21)Nc1ccccc1`, the inhibition is 69.8% (active) under setting [1] and 43.4% (mutant strain inhibition).
For the molecule `Cc1ccc(-n2cc(CN(C)Cc3nccn3C)c(-c3cccc(C)c3)n2)cc1`, the inhibition by setting is: under setting [1], 78.8% (active); (mutant strain inhibition) 64.6%.
The like results for `c1ccc(CC2CCN(c3nc4ccccc4n4cnnc34)CC2)cc1` were, in that order, 55.9% (inactive) and 25.1%.
On the same counts, the results for `CCn1c(SCC(=O)Nc2cc(C)c(Cl)cc2OC)nnc1-c1ccco1` are 23% (inactive) and 32.2%.
On the same counts, the results for `COc1cccc(CNc2nc3nc4c(c(=O)n3[nH]2)CCC4)c1` are -0.87% (inactive) and -10.6%.
Regarding `O=C(Nc1cccc(F)c1)N1C2CCC1CC(O)(c1cccnc1)C2` (configuration not stated), the inhibition under setting [1] was -6.02% (inactive) and the inhibition (mutant strain inhibition) was -8.29%.
The like results for `O=C(NCC1COc2ccccc2O1)C1(c2ccccc2)CCCC1` (configuration not stated) were, in that order, 13.2% (inactive) and 3.88%.
The like results for `N#Cc1c(N)nc2c(c1N)CC(C(F)(F)F)O2` (configuration not stated) were, in that order, -7.69% (inactive) and 1.1%.
The like results for `Cc1ccc(NC(=S)N(Cc2ccco2)C(C)c2cccs2)cc1` (configuration not stated) were, in that order, 75.8% (active) and 51.5%.
Take `CC(=O)c1ccc(NC(=O)C(C)NCc2ccc(Cl)cc2)cc1` (configuration not stated): the inhibition reads like this: under setting [1], 26.3% (inactive); (mutant strain inhibition) -21.6%.
The like results for `O=C(Nc1ccc(NC(=O)c2ccco2)c(Cl)c1)c1cccc([N+](=O)[O-])c1` were, in that order, 2.21% (inactive) and 16.7%.
The like results for `Cc1cccc(NC(=S)N2CCCC(c3nc4ccccc4[nH]3)C2)c1` (configuration not stated) were, in that order, -10.4% (inactive) and 0.82%.
In the case of `O=C(Nc1ccc(F)cc1)N1CCN(c2ccc(F)cc2)CC1`, the inhibition is, setting by setting: under setting [1], -9.94% (inactive); (mutant strain inhibition) -0.68%.
Turning to `CCC(C)(C)c1ccc(OCC(=O)N(C)C)c(C(C)(C)CC)c1`, the inhibition runs as follows: under setting [1], 79.9% (active); (mutant strain inhibition) 14.1%.

The inhibition is the relative decrease from the control value, in per cent.
